From PubChem
A selection: hits, their analogues and other compounds. The true share with any hit is near 2.9%.
MEKK2 mut-MEK5 = signal of MEK5 binding to mutant human MEKK2 PB1 domain; bead flow cytometry, Alexa488-MEK5 binding to MEKK2 mutant; percent response, % at 10 µM; hit rate 0.35% among 290,000; in the data active = percent response above about 24%, passing the limit was not always enough
MEKK2 WT-MEK5 = raises or lowers MEK5 binding to wildtype human MEKK2 PB1 domain | hit rate 1.1% among 290,000 | bead flow cytometry, Alexa488-MEK5 binding to MEKK2 WT; actives lie on both sides | binding response (% of control), % at 10 µM; in the data active = binding response below about 67% or above about 130%
MEKK3 PB1 HTS = modulators (inhibitors or enhancers) of MEK5 binding to human MEKK3 PB1 domain | binding response (% of control), % at 10 µM | AID 1529 | hit rate 1.4% among 290,000 | Q99759 | bead-based flow cytometry, Alexa488-MEK5 binding to MEKK3; actives lie on both sides; 0 = blocked by unlabeled MEK5, 100 = vehicle;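 active = binding response more than 3 SD above or below the average of its plate-row segment, actives on both sides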;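 also: Alexa488 bead fluorescence after subtracting the streptavidin-only scavenger bead signal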
dFosB act = enhances mouse delta FosB homodimer DNA binding. P13346. purified delta FosB, TAMRA-CDK5 oligo fluorescence polarization; percent of positive-control signal above neutral wells. activation, % at 25 µM. hit rate 0.99% among 340,000. AID 493131;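 active = mean activation above about 17%, with every replicate also reaching it, limit read from the data, passing the limit was not always enough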
Target sequence (P13346 whole entry, looked up): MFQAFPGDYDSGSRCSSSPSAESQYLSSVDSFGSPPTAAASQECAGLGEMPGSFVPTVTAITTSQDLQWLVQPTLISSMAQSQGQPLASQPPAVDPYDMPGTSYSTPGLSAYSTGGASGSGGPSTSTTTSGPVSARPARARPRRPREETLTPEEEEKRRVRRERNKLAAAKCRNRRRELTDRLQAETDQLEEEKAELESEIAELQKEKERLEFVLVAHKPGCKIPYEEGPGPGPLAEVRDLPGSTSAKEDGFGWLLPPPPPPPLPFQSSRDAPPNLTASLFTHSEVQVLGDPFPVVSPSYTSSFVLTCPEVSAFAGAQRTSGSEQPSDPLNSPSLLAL
FID counter = fluorescent intercalator displacement, NS3 helicase counter-screen | DNA fluorescent intercalator displacement, fluorescence | inhibition, % at 7.9 µM | hit rate 0.17% among 290,000 | AID 1845; in the data active = inhibition above about 37%;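 also: 0% = vehicle and 100% = reference compound; higher means more ethidium bromide displaced from hairpin DNA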
MEKK2wt confirm = raises or lowers MEK5 binding to wildtype human MEKK2, retest; bead flow cytometry, Alexa488-MEK5 binding to MEKK2 WT; actives lie on both sides; hit rate 2.4% among 5,900; AID 1892; binding response (% of control), % at 10 µM; shares compounds with MEKK3 PB1 HTS; in the data active = binding response below about 16% or above about 210%; inactive = in between
MEKK2mut confirm = signal of MEK5 binding to mutant human MEKK2, retest | shares compounds with MEKK3 PB1 HTS | bead flow cytometry, Alexa488-MEK5 binding to MEKK2 mutant | percent response, % at 10 µM | hit rate 2% among 5,900 | AID 1893; in the data active = percent response mostly above about 71%, no sharp cut-off; inactive = mostly below about 38%;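 also: higher means compound restores mutant binding toward wildtype level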
MEKK3 confirm = confirmation of inhibitors of MEK5 binding to human MEKK3 | hit rate 1.8% among 5,900 | bead flow cytometry, Alexa488-MEK5 binding to MEKK3; stronger effect = lower value | binding response (% of control), % at 10 µM | shares compounds with MEKK3 PB1 HTS;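 active = binding response below 72% of control, or above a set upper limit, though filed actives all read lower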;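 also: 100% = DMSO only wells and 0% = binding blocked by excess unlabeled MEK5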
* marks the source's active call; other numbers are inactive results; [ ] = remark or other dose.

Results for CC1CCN(CCCNC(=O)C2CCN(S(=O)(=O)N3CCCCC3)CC2)CC1 ?
MEKK2 mut-MEK5: 13; MEKK2 WT-MEK5: 115; MEKK3 PB1 HTS: 123*; dFosB act: 9; FID counter: 7; MEKK2wt confirm: 103; MEKK2mut confirm: 0; MEKK3 confirm: 102

How did COc1ccc2[nH]c(=O)c(CN(CC3CCCO3)C(=O)Nc3ccc(F)cc3)cc2c1 (stereo unspecified) do in these assays?
MEKK2 mut-MEK5: 2; MEKK2 WT-MEK5: 105; MEKK3 PB1 HTS: 108; dFosB act: -16; FID counter: -4

Results for Cc1ccc2c(C)c(C(=O)NCc3ccc(S(N)(=O)=O)cc3)oc2c1 ?
MEKK2 mut-MEK5: 3; MEKK2 WT-MEK5: 102; MEKK3 PB1 HTS: 96; dFosB act: -2; FID counter: -5

Results for CC1(C)CC(=O)C(C(c2cccc([N+](=O)[O-])c2)C2C(=O)CC(C)(C)CC2=O)C(=O)C1 ?
MEKK2 mut-MEK5: -1; MEKK2 WT-MEK5: 99; MEKK3 PB1 HTS: 95; dFosB act: -5; FID counter: -7

How did CSc1cccc(NC(=O)C2CCN(C(=O)c3ccccc3C)CC2)c1 do in these assays?
MEKK2 mut-MEK5: 1; MEKK2 WT-MEK5: 108; MEKK3 PB1 HTS: 151*; dFosB act: 2; FID counter: -23; MEKK2wt confirm: 96; MEKK2mut confirm: -12; MEKK3 confirm: 96

What do the screens show for `N#C/C(=C\c1cn(Cc2ccc(F)cc2)c2ccccc12)C(=O)NCc1ccco1`?
MEKK2 mut-MEK5: 0; MEKK2 WT-MEK5: 103; MEKK3 PB1 HTS: 129*; dFosB act: 4; FID counter: -12; MEKK2wt confirm: 97; MEKK2mut confirm: -3; MEKK3 confirm: 100

Results for Cc1nn(-c2ccccc2)c2[nH]c(=O)c(CNCc3ccc4c(c3)OCO4)cc12 ?
MEKK2 mut-MEK5: 6; MEKK2 WT-MEK5: 110; MEKK3 PB1 HTS: 107; dFosB act: -15; FID counter: 9

How did CCOc1ccc2oc(C(=O)NNC(=O)c3ccccc3O)c(C)c2c1 do in these assays?
dFosB act: 16

What do the screens show for `C/C(=N\NC(=O)Cn1nc(C)c([N+](=O)[O-])c1C)c1ccc(Cl)s1`?
MEKK2 mut-MEK5: 31; MEKK2 WT-MEK5: 114; MEKK3 PB1 HTS: 128*; dFosB act: 5; FID counter: -2; MEKK2wt confirm: 95; MEKK2mut confirm: 0; MEKK3 confirm: 100

What do the screens show for `Cc1cccc(NC(=O)CN2CCN(C(=O)c3cccc(-n4cnnn4)c3)CC2)c1C`?
dFosB act: 4

Results for COC(=O)Nc1nn(Cc2ccccc2F)cc1Br ?
MEKK2 mut-MEK5: -10; MEKK2 WT-MEK5: 82; MEKK3 PB1 HTS: 74*[inhibitor]; dFosB act: 9; FID counter: -1; MEKK2wt confirm: 104; MEKK2mut confirm: 8; MEKK3 confirm: 104

How did CC(=O)Nc1ccc(OCC(O)Cn2c3ccccc3c3ccccc32)c(C)c1 (stereo unspecified) do in these assays?
MEKK2 mut-MEK5: 6; MEKK2 WT-MEK5: 114; MEKK3 PB1 HTS: 119; dFosB act: -12; FID counter: -20

How did Cc1ccc(C)c(NC(=O)CN(C)C(=O)c2ccc(-c3cccc(C(F)(F)F)c3)o2)c1 do in these assays?
dFosB act: -14

How did Cc1ccc[n+](CC(=O)Nc2cc(C(F)(F)F)ccc2Cl)c1 do in these assays?
MEKK2 mut-MEK5: -4; MEKK2 WT-MEK5: 95; MEKK3 PB1 HTS: 91; dFosB act: -10; FID counter: 4

Results for O=C(CSc1nc2ccccc2[nH]1)Nc1nc(-c2ccc(Br)cc2)cs1 ?
MEKK2 mut-MEK5: 1; MEKK2 WT-MEK5: 116; MEKK3 PB1 HTS: 173*; dFosB act: 10; FID counter: 1; MEKK2wt confirm: 99; MEKK2mut confirm: -8; MEKK3 confirm: 103

How did CCCCn1c(N)c(C(=S)NC(=O)CC(C)(C)C)c(=O)n(C)c1=O do in these assays?
MEKK2 mut-MEK5: -2; MEKK2 WT-MEK5: 99; MEKK3 PB1 HTS: 103; dFosB act: 0; FID counter: 3

What do the screens show for `CCOc1ccc(NC(=O)CN(C)C(=O)CC(NC(=O)c2ccccc2)c2ccccc2)cc1OCC` (stereo unspecified)?
dFosB act: -11

Results for CC(C)(C)c1ccc(/C=C/C(=O)N2CCOCC2)cc1 ?
MEKK2 mut-MEK5: 0; MEKK2 WT-MEK5: 105; MEKK3 PB1 HTS: 134*; dFosB act: 5; FID counter: -25; MEKK2wt confirm: 101; MEKK2mut confirm: 1; MEKK3 confirm: 102

Results for CN(CCCC(=O)N1CCCC(C(N)=O)C1)S(=O)(=O)c1ccc(F)cc1 (stereo unspecified) ?
MEKK2 mut-MEK5: 2; MEKK2 WT-MEK5: 99; MEKK3 PB1 HTS: 103; dFosB act: -3; FID counter: -17

How did CC1(C)Cc2c(sc(NC(=O)C(=O)N3CCCCC3)c2C(N)=O)CO1 do in these assays?
MEKK2 mut-MEK5: 4; MEKK2 WT-MEK5: 108; MEKK3 PB1 HTS: 105; dFosB act: -12; FID counter: -22

What do the screens show for `Cc1ccc(NS(=O)(=O)N(C)C)cc1`?
MEKK2 mut-MEK5: -4; MEKK2 WT-MEK5: 81; MEKK3 PB1 HTS: 71*[inhibitor]; dFosB act: -2; FID counter: 0; MEKK2wt confirm: 99; MEKK2mut confirm: -4; MEKK3 confirm: 102

How did CN1CCC(NCCC(c2ccc(F)cc2)c2ccc(Cl)cc2)CC1 (stereo unspecified) do in these assays?
MEKK2 mut-MEK5: -49; MEKK2 WT-MEK5: 10*[inhibitor]; MEKK3 PB1 HTS: 4.0*[inhibitor]; dFosB act: -37; FID counter: 42*; MEKK2wt confirm: 150; MEKK2mut confirm: 37; MEKK3 confirm: 106

How did Nc1ccc(-c2ccc(N)c(C(=O)O)c2)cc1C(=O)O do in these assays?
MEKK2 mut-MEK5: -12; MEKK2 WT-MEK5: 46*[inhibitor]; MEKK3 PB1 HTS: 44*[inhibitor]; dFosB act: 0; FID counter: -3; MEKK2wt confirm: 102; MEKK2mut confirm: -3; MEKK3 confirm: 102

How did COc1ccc(-c2nnn(CC(=O)c3ccc4c(c3)OCCO4)n2)cc1OC do in these assays?
MEKK2 mut-MEK5: 6; MEKK2 WT-MEK5: 103; MEKK3 PB1 HTS: 123*; dFosB act: -5; FID counter: -14; MEKK2wt confirm: 106; MEKK2mut confirm: 5; MEKK3 confirm: 104
